Data reported in PubChem BioAssay (NCATS).
Records with an inconclusive call do not appear. Calls of active or inactive are those of the source. Calls come from the whole dose curve; as a rule, active = well fitted curve in the direction sought with a large enough effect; inconclusive = small, poorly fitted or top-dose-only effect, or another doubt; inactive = no such curve, though single readings can be large; an effect the other way counts as inactive or inconclusive.

Experiments:
[1] = biological target: Protein phosphatase 1D (Homo sapiens) (UniProt O15297); experiment: RapidFire Mass Spectrometry qHTS Assay for Modulators of WT P53-Induced Phosphatase 1 (WIP1) (AID 1347424); conditions: WIP1 dephosphorylation of phosphopeptide, RapidFire MS; series mostly up to 63 µM;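 note: amount of dephosphorylated VEPPL-S-QETFS peptide product formed by WIP1; plate controls were DMSO wells for no effect and GSK830371 inhibitor control at 10 µM for full effect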
Method in brief: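 Mass-spectrometric measurement of dephosphorylated peptide after a 5 min room-temperature reaction of 10 nM WIP1 with 2 uM phosphopeptide, following 1 h compound preincubation in 30 mM MgCl2 buffer.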

[2] = biological target: Protein phosphatase 1D (Homo sapiens) (UniProt O15297); experiment: Rhodamine-PBP qHTS Assay for Modulators of WT P53-Induced Phosphatase 1 (WIP1) (AID 1347425); conditions: recombinant WIP1, Rhodamine-PBP phosphate fluorescence, real-time; series mostly up to 57.5 µM; note: % of control where 0% means no effect
Method in brief: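 Read-out: Rhodamine-PBP fluorescence (ex 525/em 598 nm) for released Pi, read each minute for 11 min after adding 10 uM VEPPL-pS-QETFS; signal taken as f1 minus pre-substrate f0. Enzyme 5 nM WIP1 with 1 hr room-temperature compound preincubation.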

[3] = Primary qHTS for inhibitors of La Crosse Virus (LACV) - induced cell death in SH-SY5Y cells (AID 1508616); conditions: SH-SY5Y LACV cytopathicity rescue, ATP luminescence, 6 d; series mostly up to 4.29 µM;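 note: top concentration of the series differs between compounds; 0% = infected DMSO wells and 100% = uninfected DMSO wells; higher means more rescue of cells from virus-induced death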
Method in brief: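 Cytopathicity rescue screen: compounds pinned onto SH-SY5Y cells, which are then infected with LACV (MOI 0.01) and held 6 days at 37C. Percent activity is scaled between infected DMSO control and uninfected DMSO control.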

[4] = biological target: Calcium and integrin-binding protein 1 (Homo sapiens) (UniProt Q99828); experiment: Primary qHTS for Identification of Calcium Integrin Binding Protein 1 (CIB1) Competitor (AID 1508620); conditions: CIB1-GST / FITC-alphaIIb peptide fluorescence polarization; series mostly up to 114 µM;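 note: GST tagged CIB1 binding a fluorescein labelled alphaIIb integrin peptide tracer; top concentration of the series differs between compounds; % is set by controls: 0 for no effect and ±100 for the full control effect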
Method in brief: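 Fluorescence polarization competition: CIB1-GST (1 uM final) preincubated with compound 15 min at room temperature, then FITC-labeled alphaIIb peptide (100 nM final) added for another 15 min. Polarization read at Ex 480/Em 540.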

Calcium and integrin-binding protein 1 (Homo sapiens), sequence (Q99828 whole entry, looked up): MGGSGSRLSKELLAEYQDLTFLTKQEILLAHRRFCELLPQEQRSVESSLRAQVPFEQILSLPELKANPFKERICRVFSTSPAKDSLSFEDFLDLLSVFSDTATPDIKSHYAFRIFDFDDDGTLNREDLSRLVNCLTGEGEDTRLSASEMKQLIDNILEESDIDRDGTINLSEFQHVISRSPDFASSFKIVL
Protein phosphatase 1D (Homo sapiens), sequence (O15297 whole entry, looked up): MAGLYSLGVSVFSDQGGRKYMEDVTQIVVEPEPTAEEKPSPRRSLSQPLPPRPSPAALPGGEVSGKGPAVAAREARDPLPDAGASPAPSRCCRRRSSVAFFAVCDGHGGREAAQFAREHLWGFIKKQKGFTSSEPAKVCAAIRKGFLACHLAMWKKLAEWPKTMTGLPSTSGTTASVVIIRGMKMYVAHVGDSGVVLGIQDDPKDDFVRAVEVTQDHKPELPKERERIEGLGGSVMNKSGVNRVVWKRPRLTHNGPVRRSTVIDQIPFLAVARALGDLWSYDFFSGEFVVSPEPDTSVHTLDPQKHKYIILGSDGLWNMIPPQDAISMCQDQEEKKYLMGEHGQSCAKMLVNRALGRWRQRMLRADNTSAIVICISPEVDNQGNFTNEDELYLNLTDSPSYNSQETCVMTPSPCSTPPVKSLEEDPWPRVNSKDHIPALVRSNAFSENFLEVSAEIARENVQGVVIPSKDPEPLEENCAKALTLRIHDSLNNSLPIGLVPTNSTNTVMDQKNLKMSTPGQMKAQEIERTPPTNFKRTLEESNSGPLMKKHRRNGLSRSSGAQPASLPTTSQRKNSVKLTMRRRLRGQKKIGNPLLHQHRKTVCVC

COCC(=O)Nc1c(I)c(C(=O)NCC(O)CO)c(I)c(C(=O)N(C)CC(O)CO)c1I (centres undefined)
inactive: outcome [1] | outcome [2] | outcome [3] | outcome [4]

CNCc1ccccc1
inactive: outcome [1] | outcome [2] | outcome [3] | outcome [4]

CC(=O)OC[C@H]1O[C@@](COC(C)=O)(O[C@H]2O[C@H](COC(C)=O)[C@@H](OC(C)=O)[C@H](OC(C)=O)[C@H]2OC(C)=O)[C@@H](OC(C)=O)[C@@H]1OC(C)=O
inactive: outcome [1] | outcome [2] | outcome [3]

Cc1cccc(Nc2ccccc2C(=O)O)c1C
inactive: outcome [1] | outcome [2] | outcome [3] | outcome [4]

NS(=O)(=O)c1cc(-c2nn[nH]n2)c(NCc2cccs2)cc1Cl
inactive: outcome [1] | outcome [3]

NNC(=O)CP(=O)(c1ccccc1)c1ccccc1
inactive: outcome [1] | outcome [2] | outcome [3] | outcome [4]

CCCCOC(=O)c1ccc(N)cc1
inactive: outcome [1] | outcome [2] | outcome [4]

CCCCCCCCCCCCCCCCC(C(=O)O)C(O)(CC(=O)O)C(=O)O (centres undefined)
inactive: outcome [2] | outcome [3] | outcome [4]

CC(C)CCOC(=O)c1ccc(N(C)C)cc1
inactive: outcome [1] | outcome [2] | outcome [3] | outcome [4]

Cc1ccc2c(c1)c1c3n2CCNC3CCC1 (centres undefined)
inactive: outcome [1] | outcome [2] | outcome [3] | outcome [4]

Nc1ccc(C(=O)Oc2ccccc2)c(O)c1
inactive: outcome [1] | outcome [2] | outcome [4]

CCOc1ccccc1O[C@H](c1ccccc1)[C@H]1CNCCO1
inactive: outcome [1] | outcome [2] | outcome [4]

CC(CSC(=O)c1ccccc1)C(=O)N1C[C@@H](Sc2ccccc2)C[C@H]1C(=O)O (some centres undefined)
inactive: outcome [1] | outcome [2] | outcome [3] | outcome [4]

Cc1cc(NC(=O)C2=C(O)c3ccccc3S(=O)(=O)N2C)no1
inactive: outcome [1] | outcome [2] | outcome [3] | outcome [4]

c1ccc2[nH]ccc2c1
inactive: outcome [1] | outcome [2] | outcome [3]

Cc1c(Cn2ccnc2)c2ccccc2n1CCC(=O)O
inactive: outcome [1] | outcome [2] | outcome [3] | outcome [4]

CCCCC1(COC(=O)CCC(=O)O)C(=O)N(c2ccccc2)N(c2ccccc2)C1=O
inactive: outcome [1] | outcome [2] | outcome [3] | outcome [4]

CN1C(=O)CC(c2ccccc2)C1=O (centres undefined)
inactive: outcome [1] | outcome [2] | outcome [3] | outcome [4]

CC(=O)Nc1cccc(O)c1
inactive: outcome [1] | outcome [2] | outcome [3]

CN[C@@H]1[C@H](O)[C@H](NC)[C@H]2O[C@@]3(O)C(=O)C[C@@H](C)O[C@H]3O[C@@H]2[C@H]1O
inactive: outcome [1] | outcome [2] | outcome [3] | outcome [4]

CCCCCCCCCCCCCCCCCCO
inactive: outcome [1] | outcome [2] | outcome [4]

C[N+]1(C)CCCC(OC(=O)C(O)(c2ccccc2)c2ccccc2)C1 (centres undefined)
inactive: outcome [1] | outcome [2] | outcome [4]

Nc1c2c(nc3c1CCC3)CCCC2
inactive: outcome [1] | outcome [2] | outcome [3] | outcome [4]

CC(=O)NS(=O)(=O)c1ccc(N)cc1
inactive: outcome [1] | outcome [2] | outcome [3]

CN/C(=C\[N+](=O)[O-])NCCSCc1csc(CN(C)C)n1
inactive: outcome [1] | outcome [2] | outcome [4]

C[N+](C)(C)CC[N+]1(C)Cc2c(Cl)c(Cl)c(Cl)c(Cl)c2C1
inactive: outcome [1] | outcome [2] | outcome [3] | outcome [4]

CN1CC(=O)NC1=N
inactive: outcome [1] | outcome [2] | outcome [3] | outcome [4]

CCOc1ccc(C(=O)OCCN(CC)CC)cc1
inactive: outcome [1] | outcome [2] | outcome [3] | outcome [4]

CCCCCC(N)=O
inactive: outcome [1] | outcome [2] | outcome [3] | outcome [4]

CN[C@@H]1[C@@H](O)[C@@H](O[C@@H]2[C@H](O)[C@H](O[C@H]3OC(CN)=CC[C@H]3N)[C@@H](N)C[C@H]2N)OCC1(C)O (some centres undefined)
inactive: outcome [1] | outcome [2] | outcome [3] | outcome [4]

O=C(CN1CCNCC1)NC1CCCCC1
inactive: outcome [1] | outcome [2] | outcome [3] | outcome [4]

Nc1ncnc2c1ncn2[C@@H]1O[C@H](COP(=O)(O)O)[C@@H](O)[C@H]1O
inactive: outcome [1] | outcome [2] | outcome [3] | outcome [4]

O=C(NCCCN1CCOCC1)c1ccc(Cl)cc1
inactive: outcome [1] | outcome [2] | outcome [3] | outcome [4]

CCOC(=O)OC(C)OC(=O)[C@@H]1N2C(=O)[C@@H](NC(=O)[C@H](N)c3ccccc3)[C@H]2SC1(C)C (some centres undefined)
inactive: outcome [1] | outcome [2] | outcome [3] | outcome [4]

NC(N)=NCCN1CCCCCCC1
inactive: activity change, negative = inhibition [1] 2.05% [at 0.505 µM] | activity change, negative = inhibition [2] 1.78% [at 0.575 µM] | activity change [3] -10.9% [at 0.0343 µM] | activity change, negative = inhibition [4] -2.06% [at 1.07 µM]

C[C@@H](c1ncncc1F)C(O)(Cn1cncn1)c1ccc(F)cc1F (some centres undefined)
inactive: outcome [1] | outcome [2] | outcome [3] | outcome [4]

Cn1c(=O)c2c(ncn2CCO)n(C)c1=O
inactive: outcome [2] | outcome [3] | outcome [4]
